Screening results from PubChem.
Rows were chosen to be rich in hits. Some 3.8% of all compounds tested hit in one or more screens of this group.
tim10-1 inh = growth inhibitors of tim10-1 mutant yeast | S. cerevisiae tim10-1 ts strain growth, BacTiter-Glo, 24 h | inhibition, % at 20 µM | 2.2% of 330,000 active;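 active = inhibition of at least 40%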;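 note: mutant grown at 25 °C; 0% = DMSO wells with yeast and 100% = wells holding no yeast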
NALP3 yeast inh = inhibitors of NALP3 inflammasome in yeast; AID 2825; 0.39% of 330,000 active; Yeast reconstituted NLRP3/ASC/caspase-1, beta-gal luminescence, 24 h; inhibition, % at 10 µM;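 active = inhibition of 50% or more; inactive = inhibition below 50%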;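 note: plate controls were induced DMSO wells for no effect and uninduced yeast grown without galactose for full effect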
TIM10 inh = TIM10 yeast growth inhibition; 1.4% of 330,000 active; inhibition, % at 10 µM; AID 463195; S. cerevisiae TIM10 strain growth, BacTiter-Glo luminescence, 24 h;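 active = inhibition of 40% or more at the single tested concentration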;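 note: wild-type TIM10 isogenic control strain grown at permissive 25 °C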
CR mimetic SO = caloric restriction mimetics inhibiting age-related superoxide in yeast | S. cerevisiae aged cells, superoxide DHE fluorescence; active compounds read low | superoxide response (% of plate mean), % at 10 µM | 0.18% of 330,000 active | AID 2690;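 active = superoxide response under a set limit, about three screen SD below normal, cut at about 65% in these data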;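 note: yeast aged for seven days with compound at 30 °C before DHE staining; 100% = average MFI of all compound-treated wells on the plate with controls excluded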
tim23-1 inh = tim23-1 yeast growth inhibition; inhibition, % at 20 µM; S. cerevisiae tim23-1 growth, BacTiter-Glo luminescence, 24 h; 1.3% of 330,000 active;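 active = growth inhibition of the mutant yeast at or above 50%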;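 note: temperature-sensitive mutant grown at 25 °C; plate controls were DMSO-treated mutant yeast for no effect and medium wells lacking yeast for full effect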
Superoxide pick = yeast aging superoxide inhibition, cherry pick confirmation; S. cerevisiae aging, superoxide DHE fluorescence; active compounds read low; superoxide response (% of plate), % at 10 µM; shares compounds with CR mimetic SO; 1% of 850 active;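 active = superoxide signal below 65% of the plate average of sample wells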;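 note: cells aged with compound for 7 days at 30 degrees C before staining; 100% equals mean DHE fluorescence of all compound wells on the plate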
DHE fluor count = DHE fluorescence interference, counter-screen artifact; shares compounds with CR mimetic SO; AID 435000; S. cerevisiae BY4741, flow cytometry; active compounds read low; fluorescence response, % at 10 µM; 850 tested, under 10 active;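 active = fluorescence response below 15%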;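 note: percent of the mean fluorescence averaged over all compound wells on the plate; lower means stronger quenching of DHE signal or ROS scavenging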
Active calls of the source: *; . = not tested or not shown.

SMILES	tim10-1 inh	NALP3 yeast inh	TIM10 inh	CR mimetic SO	tim23-1 inh	Superoxide pick	DHE fluor count
CC1(C)C(C=C(Cl)Cl)C1C(=O)Nc1ccc(S(=O)(=O)Nc2ncccn2)cc1 (stereo unspecified)	-16	4	2	90	-2	.	.
O=C(O)CSc1nnc(-c2ccc(Cl)cc2Cl)n1-c1ccc(Cl)cc1	18	21	12	110	12	.	.
COc1ccc(/C=C/C(=O)NC2CC3CCC2C3)cc1 (stereo unspecified)	5	11	4	96	25	.	.
COc1ccccc1C(=O)N1CCN(c2cccc(Cl)c2)CC1	-1	22	-2	95	14	80	97
COc1cc(C(=O)NCCOc2cc(C)cc(C)c2)c(Br)c(OC)c1OC	-3	33	1	92	-7	.	.
COc1ccc(NC(C)=O)cc1NC(=O)C1CCCN1C(=O)c1cccs1 (stereo unspecified)	3	18	-4	.	10	.	.
N#Cc1nc(Cc2ccccc2)oc1NCc1cccnc1	-1	1	-9	95	-4	.	.
CCN1CCc2c(sc(NC(=S)NC(=O)c3ccc(Cl)cc3)c2C(N)=O)C1	16	21	12	104	10	.	.
Cc1ccc(C(=O)Nc2cccc(NC(=O)c3ccc(C)c([N+](=O)[O-])c3)n2)cc1[N+](=O)[O-]	-46	28	1	61*	-21	94	104
Cc1ccc(-c2onc3ccc(C(=O)/C=C/N(C)C)cc23)cc1	36	2	22	96	27	.	.
CN1/C(=C\C(=O)COC(=O)c2nccnc2N)C(C)(C)c2ccccc21	13	22	1	93	16	.	.
Cc1cc(CN(C)C(=O)C2CCC(=O)N(CCc3cccc(F)c3)C2)on1 (stereo unspecified)	5	3	7	82	8	.	.
CC(C)OC(=O)CSc1nnc(-c2ccc(Cl)cc2Cl)o1	6	28	-18	107	-15	93	92
CNC(=O)c1c(NC(=O)c2ccc(S(=O)(=O)N(C)c3ccccc3)cc2)sc2c1CCN(C(C)C)C2	-3	20	4	54*	3	92	97
CCOC(=O)c1cnc2cc(-c3ccc(Br)cc3)nn2c1C	-7	11	1	96	-1	114	114
Cc1ccc(-c2nc(N)n(S(C)(=O)=O)n2)cc1	6	-2	-9	65*	23	115	109
O=C(NC1CCCC1)C(c1ccco1)N(C(=O)c1ccco1)c1ccccc1 (stereo unspecified)	20	-1	8	104	26	.	.
O=C(Nc1ccc(Cl)cc1)[C@@H]1[C@@H]2C(=O)N(c3ccc(Cl)cc3)C(=O)[C@@H]2[C@H]2C=CC=NN21	18	-12	-23	64*	17	99	93
COc1cccc(Cn2nnc(C(=O)NCc3ccc4c(c3)OCO4)c2N)c1	16	11	13	64*	-4	102	96
COc1cc(C)c(/C=C(\C#N)C(=O)Nc2cccc(C)c2)cc1C(C)C	18	8	2	50*	3	102	95
CCOc1cccc(-c2nnc(SCC(=O)Nc3ccc(OC)c(OC)c3)n2N)c1	7	13	-8	86	9	92	94
CN(CC1CCCO1)S(=O)(=O)c1ccc(C(=O)Nc2nnc(-c3ccccc3)o2)cc1 (stereo unspecified)	-3	-8	-5	93	16	105	123
Cc1nnsc1S(=O)(=O)Cc1ccccc1C(F)(F)F	21	7	0	106	14	.	.
Cc1cccc(N2CCN(C(=O)CC(NC(=O)c3ccccc3)c3ccccc3)CC2C)c1 (stereo unspecified)	-13	14	10	54*	15	84	91
Cc1cc(=O)n2nc(N3CCCC(C(=O)NCc4cccc(Br)c4)C3)sc2n1 (stereo unspecified)	-10	2	-1	78	0	.	.
NC(=O)c1ccccc1NS(=O)(=O)c1ccccc1	14	11	-1	111	-6	101	92
CCCCn1c(=O)c2c(O)cc(=O)oc2c2ccccc21	14	32	0	43*	24	115	105
COc1ccc(NC(=O)COc2ccc(N(C)S(=O)(=O)c3ccc(Cl)cc3)cc2)cc1	5	9	-2	126	-1	.	.
COc1cc(S(=O)(=O)Nc2ccccc2C)ccc1Cl	17	10	0	98	20	100	100
CCCN(CC1CC1)C(=O)COC(=O)c1ccc2c(c1)C(=O)N(c1ccc(OCC)cc1)C2=O	12	9	11	92	15	.	.
